The text below walks through data of PubChem BioAssay (Tox21).

Unmarked numbers belong to inactive results. Inconclusive results are not listed. A call without a number means that no potency is given here. Activity calls are given as the source filed them. The call rests on the fitted dose curve.

One assay deals with Acetylcholinesterase (Homo sapiens) (UniProt P22303). As to the kind of experiment: Acetylcholinesterase (AChE) small molecule antagonists: fluorescence cell-based qHTS assay (AID 1347398). Further: nearly all actives have a fitted effect of over 50% in size. Further: potency means the concentration at half of the fitted maximal effect. As to conditions: SH-SY5Y cells; Potency: AChE activity; outcome: AChE activity; series mostly up to 115 µM. The procedure, abridged: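 Cells (SH-SY5Y) attached overnight, were dosed with compound or DMSO vehicle for 30 min at 37 C, and then incubated 40 min at room temperature with acetylthiocholine and Thiolite Green; green fluorescence indexed AChE activity.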
Chain of Acetylcholinesterase (Homo sapiens) (P22303 whole entry, looked up): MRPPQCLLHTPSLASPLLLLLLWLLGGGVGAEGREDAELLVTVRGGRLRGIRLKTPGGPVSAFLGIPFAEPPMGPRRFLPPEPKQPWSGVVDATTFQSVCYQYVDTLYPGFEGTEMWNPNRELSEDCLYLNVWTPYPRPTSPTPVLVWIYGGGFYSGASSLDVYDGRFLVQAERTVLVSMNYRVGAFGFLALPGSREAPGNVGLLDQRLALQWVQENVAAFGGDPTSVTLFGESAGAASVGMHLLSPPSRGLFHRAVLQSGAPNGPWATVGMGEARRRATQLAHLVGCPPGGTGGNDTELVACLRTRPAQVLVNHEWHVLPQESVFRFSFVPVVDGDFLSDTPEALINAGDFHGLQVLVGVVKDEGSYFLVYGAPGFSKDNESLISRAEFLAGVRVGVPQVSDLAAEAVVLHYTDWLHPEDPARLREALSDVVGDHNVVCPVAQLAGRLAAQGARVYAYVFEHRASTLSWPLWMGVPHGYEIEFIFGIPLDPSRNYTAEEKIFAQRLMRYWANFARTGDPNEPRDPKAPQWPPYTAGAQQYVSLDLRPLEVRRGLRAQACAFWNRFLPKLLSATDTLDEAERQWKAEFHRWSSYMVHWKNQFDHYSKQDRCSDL
As for `OCCCCCCO`, the Potency entry was “inactive”.
Consider `CCCN1C[C@H](CSC)C[C@@H]2c3cccc4[nH]cc(c34)C[C@H]21`, for which the Potency is 12.3 µM (active).
Still for that read-out and setting: to `COc1cc2nc(N3CCN(C(=O)C4CCCO4)CC3)nc(N)c2cc1OC` (stereo unspecified) belongs 12.3 µM (active).
For `O=S(=O)(c1ccc(OCc2ccccc2)cc1)c1ccccc1O`, the Potency result was “inactive”.
The same measure, in the same setting: for `CCOc1nc2cccc(C(=O)OC(C)OC(=O)OC3CCCCC3)c2n1Cc1ccc(-c2ccccc2-c2nn[nH]n2)cc1` (stereo unspecified) the value was “inactive”; for `CCOc1ccc2nc3cc(N)ccc3c(N)c2c1`, 13.8 µM (active).
On the same count and under the same terms, for `C=C(C)CS(=O)(=O)O` the value was “inactive”.
Take `CNc1ccc(O)cc1`: the Potency was 31.7 µM (active).
With `CC1CCCCN1CCCOC(=O)c1ccc(OC2CCCCC2)cc1` (stereo unspecified), the Potency is 12.3 µM (active).
With `Cc1nc2ccccn2c(=O)c1CCN1CCC(C(=O)c2ccc(F)cc2)CC1`, the Potency is 7.76 µM (active).
Still for that read-out and setting: for `CCCCCCCCCCCCCCCCCCOS(=O)(=O)O` the value was “inactive”.
The same measure, in the same setting: to `CC(=O)O[C@H]1C[C@@H]2CC[C@@H]3[C@H](CC[C@@]4(C)[C@H]3C[C@H]([N+]3(C)CCCCC3)[C@@H]4OC(C)=O)[C@@]2(C)C[C@@H]1N1CCCCC1` belongs 6.92 µM (active); to `COc1ccccc1OCC(O)CN1CCN(CC(=O)Nc2c(C)cccc2C)CC1` (stereo unspecified), “inactive”.
On the same count and under the same terms, for `CCCCCCCCCCCCCC(=O)OC` the value was “inactive”.
As to `CCN(CC)c1ccc(C=O)cc1`, the Potency result is “inactive”.
Regarding `Nc1c(NC/C=C\COc2cc(CN3CCCCC3)ccn2)c(=O)c1=O`, the activity change, negative = inhibition is -23% [at 23.8 µM].
Turning to `C[C@@H]1C[C@H]2[C@@H]3CCC4=CC(=O)C=C[C@]4(C)[C@@]3(Cl)[C@@H](O)C[C@]2(C)[C@@]1(OC(=O)c1ccco1)C(=O)CCl`, the Potency result was “inactive”.
Same read-out and setting: for `COC(=O)[C@]1(C)CCC[C@@]2(C)[C@H]1CC=C1C=C(C(C)C)CC[C@@H]12` the value was “inactive”.

Another assay shares this target. As to the kind of experiment: Acetylcholinesterase (AChE) small molecule antagonists: enzyme-based qHTS assay with human liver microsomes (AID 1347399). Further: nearly all actives have a fitted effect of over 60% in size. The note with it: Potency: qHTS inhibition; outcome: qHTS inhibition; series mostly up to 115 µM. The procedure, abridged:
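Recombinant human AChE (50 mU/mL in the enzyme mix) and human liver microsomes (0.25 mg/mL final) were preincubated with compound and NADPH (0.25 mg/mL final) for 30 min at 37 C. Acetylthiocholine/DTNB was then added; thiocholine was read colorimetrically after 10 min at room temperature.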
On to `OCCCCCCO`, for which the Potency result was “inactive”.
As for `CCCN1C[C@H](CSC)C[C@@H]2c3cccc4[nH]cc(c34)C[C@H]21`, the outcome was inactive.
Regarding `COc1cc2nc(N3CCN(C(=O)C4CCCO4)CC3)nc(N)c2cc1OC` (stereo unspecified), the Potency result is “inactive”.
Regarding `CC(=O)/C=C/C=C1/C2CCC(C2)C1(C)C` (stereo unspecified), the Potency entry is “inactive”.
Same read-out and setting: to `CC/C(=C(/c1ccc(O)cc1)c1ccc(OCCN(C)C)cc1)c1ccccc1` belongs “inactive”.
The same measure, in the same setting: for `O=S(=O)(c1ccc(OCc2ccccc2)cc1)c1ccccc1O` the value was “inactive”; for `CCCC(=O)OC[C@@H](OC(=O)CCC)[C@@H](OC(=O)CCC)[C@H](Cn1c2nc(=O)[nH]c(=O)c-2nc2cc(C)c(C)cc21)OC(=O)CCC`, “inactive”.
Still for that read-out and setting: to `CCOc1nc2cccc(C(=O)OC(C)OC(=O)OC3CCCCC3)c2n1Cc1ccc(-c2ccccc2-c2nn[nH]n2)cc1` (stereo unspecified) belongs “inactive”; to `CCOc1ccc2nc3cc(N)ccc3c(N)c2c1`, “inactive”; to `CC(Cc1ccc(O)c(O)c1)C(C)Cc1ccc(O)c(O)c1` (stereo unspecified), “inactive”.
`Oc1cc2ccccc2c2ccccc12`: the Potency entry was “inactive”.
On the same count and under the same terms, for `CCN(Cc1cccc(S(=O)(=O)O)c1)c1ccc(C(=C2C=CC(=[N+](CC)Cc3cccc(S(=O)(=O)[O-])c3)C=C2)c2ccccc2)cc1` the value was “inactive”; for `Cc1ccc2c(c1)OCC(=O)CO2`, “inactive”.
Same read-out and setting: to `C=C(C)CS(=O)(=O)O` belongs “inactive”; to `Clc1ccc(C(Cn2ccnc2)OCc2ccsc2Cl)c(Cl)c1` (stereo unspecified), “inactive”.
Same read-out and setting: to `NC(=O)NC1N=C([O][Al])NC1=O` (stereo unspecified) belongs “inactive”; to `C=CCc1cc(S(=O)(=O)c2ccc(O)c(CC=C)c2)ccc1O`, “inactive”; to `CNc1ccc(O)cc1`, “inactive”.
As to `CC1CCCCN1CCCOC(=O)c1ccc(OC2CCCCC2)cc1` (stereo unspecified), the Potency result is “inactive”.
Same read-out and setting: to `CCCCCCCCCC[N+](C)(CCCCCCCCCC)CCC[Si](OC)(OC)OC` belongs “inactive”.
Turning to `Cc1nc2ccccn2c(=O)c1CCN1CCC(C(=O)c2ccc(F)cc2)CC1`, the Potency entry is “inactive”.
Still for that read-out and setting: for `CN(CCOc1ccc(NS(C)(=O)=O)cc1)CCc1ccc(NS(C)(=O)=O)cc1` the value was “inactive”; for `CCCCCCCCCCCCCCCCCCOS(=O)(=O)O`, “inactive”; for `CN1CCCN=C1/C=C/c1cccs1`, “inactive”.
The same measure, in the same setting: to `CCOC(=O)c1ccc(NC(=O)CN2CCCCC2)cc1` belongs “inactive”; to `CC(=O)O[C@H]1C[C@@H]2CC[C@@H]3[C@H](CC[C@@]4(C)[C@H]3C[C@H]([N+]3(C)CCCCC3)[C@@H]4OC(C)=O)[C@@]2(C)C[C@@H]1N1CCCCC1`, “inactive”.
For the molecule `OCC(F)(F)F`, the Potency entry is “inactive”.
Take `Clc1ccc(C(Cn2ccnc2)OCc2c(Cl)cccc2Cl)c(Cl)c1` (stereo unspecified): the Potency entry is “inactive”.
The same measure, in the same setting: for `C=C(C)C(=O)OCC(O)COc1ccc(C(C)(C)c2ccc(OCC(O)COC(=O)C(=C)C)cc2)cc1` (stereo unspecified) the value was “inactive”.
The same measure, in the same setting: for `COc1cc(N)c(Cl)cc1C(=O)NC1CCN(Cc2ccccc2)CC1` the value was “inactive”.
For the molecule `COc1ccccc1OCCNCC(O)COc1cccc2[nH]c3ccccc3c12` (stereo unspecified), the Potency result was “inactive”.
On the same count and under the same terms, to `COc1ccccc1OCC(O)CN1CCN(CC(=O)Nc2c(C)cccc2C)CC1` (stereo unspecified) belongs “inactive”; to `CCCCCCCCCCCCCC(=O)OC`, “inactive”.
Still for that read-out and setting: for `CCN(CC)c1ccc(C=O)cc1` the value was “inactive”; for `O=C(/N=N/C(=O)OCc1ccccc1)OCc1ccccc1`, “inactive”.
For the molecule `Nc1c(NC/C=C\COc2cc(CN3CCCCC3)ccn2)c(=O)c1=O`, the activity change, negative = inhibition was 0.669% [at 23.6 µM].
As for `C[C@@H]1C[C@H]2[C@@H]3CCC4=CC(=O)C=C[C@]4(C)[C@@]3(Cl)[C@@H](O)C[C@]2(C)[C@@]1(OC(=O)c1ccco1)C(=O)CCl`, the Potency result was “inactive”.
Take `COC(=O)[C@]1(C)CCC[C@@]2(C)[C@H]1CC=C1C=C(C(C)C)CC[C@@H]12`: the Potency entry is “inactive”.
